# Measurements: the supplement of paper PMC6555819
# Columns and labels:
# Assay in all cases: PBM binding z-score (relative to random genomic background probes); higher = stronger binding; sequences stand for … in GC…GCGATTGACAGCGTAGAATGAAGG
# [1] = tested on: FXR:RXRa (NR concentration 270 nM, RXRa partner concentration 90 nM)
# How it was run: (§1)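 Binding buffer was PBS pH 7.4 with 2% milk, 0.02% Triton X-100, 1 mM DTT, 0.2 mg/mL BSA and 0.4 mg/ml salmon testes DNA. In it, ligand-free nuclear receptor dimers were incubated 1 h on custom Agilent 4×180K protein-binding microarrays carrying double-stranded probes. Antibodies against each partner (one per run) detected binding, and z-scores were calculated against random background probes after regression normalization of scanned fluorescence.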
# [2] = tested on: LXRa:RXRa (NR concentration 270 nM, RXRa partner concentration 90 nM)
# How it was run: as §1
# [3] = tested on: LXRa homodimer (NR concentration 270 nM)
# How it was run: as §1
# [4] = tested on: LXRb:RXRa (NR concentration 270 nM, RXRa partner concentration 90 nM)
# How it was run: as §1
# [5] = tested on: LXRb homodimer (NR concentration 270 nM)
# How it was run: as §1
# [6] = tested on: PPARa:RXRa (NR concentration 270 nM, RXRa partner concentration 90 nM)
# How it was run: as §1
# [7] = tested on: PPARg:RXRa (NR concentration 180 nM, RXRa partner concentration 90 nM)
# How it was run: as §1
# [8] = tested on: PPARg:RXRa 270nM:90nM, anti-RXR (NR concentration 270 nM, RXRa partner concentration 90 nM)
# How it was run: as §1
# [9] = tested on: PPARg:RXRa 30nM:10nM, anti-RXR (NR concentration 30 nM, RXRa partner concentration 10 nM)
# How it was run: as §1
# [10] = tested on: PPARg:RXRa 90nM:30nM, anti-RXR (NR concentration 90 nM, RXRa partner concentration 30 nM)
# How it was run: as §1
Sequence,PBM binding z-score [1],PBM binding z-score [2],PBM binding z-score [3],PBM binding z-score [4],PBM binding z-score [5],PBM binding z-score [6],PBM binding z-score [7],PBM binding z-score [8],PBM binding z-score [9],PBM binding z-score [10]
CCTACTGGGCCAAAAAGGGCATTGATGCCGATAA,-0.479,-0.109,-0.296,-0.0231,-1,1.12,0.538,1.32,-0.152,0.651
GCTAGTTGGTCAGTAAAAGGTAACACACCGGTCG,0.0852,0.248,0.0445,0.107,-0.224,0.694,0.783,0.945,0.0648,0.29
AGAATGAGGTTATTAAGATCAGAGAATTGCGGTC,1.56,1.62,0.0516,1.19,0.109,2.71,1.59,1.75,0.553,1.22
GCTTGTATATCAAGGTTAAGAAAGACTAAGCTAA,0.268,1.1,-0.0678,0.659,-0.396,1.19,0.639,0.798,0.189,0.527
AGAATGAGGGTAAGATCAGGGAAACAGAATACAT,0.539,0.166,0.147,0.566,0.276,0.918,0.981,0.698,0.455,0.409
ATCGGAAGGTCGAAGGTGAGTATACCCACCCGAA,2.14,1.54,-0.0479,1.23,-0.0206,3.18,3.05,3.84,1.55,3.07
CCTCGGCGGACAACAGGAGGTCAGAGCTGCCAGA,0.527,1.43,1.67,1.06,-1.27,1.68,-0.102,0.0174,-0.988,-0.415
ATCTCTAGGTAAAGATAGTTCAGTGCATGCAAAT,0.301,4,0.693,0.899,0.443,0.697,0.357,0.286,0.0573,0.225
CCCAGCAGGCCAATCTGGGTCACTCAAGGCTTGA,0.369,1.43,-0.513,0.944,-1.13,3.19,1.76,2.13,-0.161,1.13
CGCCCAAGGTCATAGGAGGTCAGTGAAGACAGAT,7.29,7.31,4.78,6.09,0.731,5.8,5.24,5.41,2.05,4.11
GCTGCTAGGTCAGGTTGGTCAGCTTACGGGTACG,1.11,0.781,-0.122,0.397,-0.0807,1.07,0.483,0.904,-0.57,0.294
ATACCAAGGTGATCGTGAGGTCGTGGATACTAAC,1.71,1.27,0.515,1.39,-0.127,2.17,0.846,0.784,-0.103,0.493
CCTGCTGGGCCATCAGGTCATTGATATCAACGTT,1.15,0.86,0.504,1.18,-0.89,1.73,0.432,1.06,-0.123,0.467
CGTCCAAGGACAGAGAGGTCAGTGAATGCCGAGT,1.59,1.6,1.09,1.72,-0.627,2.13,0.584,0.665,-0.328,-0.223
GCTGCTAGGTCACCTGATGGTCAGCTAAAGCTCG,3.25,2.4,-0.338,1.66,-0.22,3.22,2.21,2.86,0.569,1.95
ATCGAAAGGTCGACGAGGGGAGTATACACCGTTT,4.13,3.51,0.159,2.8,1.07,4.15,2.47,2.77,0.952,1.67
ATATGTAGGTTAGCTGGGGTCATACAGACTAGGC,5.27,5.79,2.45,4.74,0.852,5.2,6,5.38,2.74,4.94
CTACCAATGTGAACAAGGTCGTTGATTACTATTC,0.783,1.15,0.608,1.83,0.441,1.51,0.331,0.322,0.12,0.449
CGAACGAGGGCATGAGTTGGTAGCAAATGCCGAT,0.159,0.0461,-0.707,-0.2,-1.32,1.06,0.849,0.827,0.00769,0.471
